# From PubChem BioAssay
# Shown is part of a subset that was picked to be rich in hits.
# HT1080 IDH1KD tx – HT-1080 IDH1 knockdown cell toxicity (counter line); HT-1080 IDH1 knockdown viability, ATP luminescence, 48 h; Potency, µM (series often up to 46.1 µM), inactives show top-dose activity, negative = toxicity, most hits filed as cytotoxic; actives 2% (n = 360,000); AID 686971;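 note: potency is the fitted concentration of half-maximal effect; 0% = DMSO wells and -100% = cell-free medium wells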
#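 % activity derives from luminescence (CellTiter-Glo), normalised to DMSO and no-cell wells. HT-1080-IDH1KD cells, 750/well, had 48 h compound exposure at 37 °C.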
# IL-1B inflam inh – blocks inflammasome-driven IL-1 beta release. THP-1 LPS/ATP IL-1B secretion, AlphaLISA, 16 h; active compounds read low. activity change, % at 57.5 µM. actives 4.7% (n = 360,000). AID 743279; in the data active = activity change below about -50%; inconclusive = mostly about -30% to -49%
#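 THP-1 cells pretreated 1 hr with compounds (up to 57.5 uM final), then stimulated with LPS (250 ng/mL final) plus ATP (1.25 mM final); secreted IL-1B measured by AlphaLISA after 16 hr, decreased signal indicating inhibition.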
# ALOX12 inh – ALOX12 (human) lipoxygenase inhibition. P18054. purified 12hLO, xylenol orange hydroperoxide absorbance. Potency, µM (highest dose often 108 µM), without a hit: top-dose activity change, negative = inhibition, hits mostly inhibitors. actives 1.1% (n = 580,000); note: potency is the fitted concentration of half-maximal effect
# Target sequence (P18054 whole entry, looked up): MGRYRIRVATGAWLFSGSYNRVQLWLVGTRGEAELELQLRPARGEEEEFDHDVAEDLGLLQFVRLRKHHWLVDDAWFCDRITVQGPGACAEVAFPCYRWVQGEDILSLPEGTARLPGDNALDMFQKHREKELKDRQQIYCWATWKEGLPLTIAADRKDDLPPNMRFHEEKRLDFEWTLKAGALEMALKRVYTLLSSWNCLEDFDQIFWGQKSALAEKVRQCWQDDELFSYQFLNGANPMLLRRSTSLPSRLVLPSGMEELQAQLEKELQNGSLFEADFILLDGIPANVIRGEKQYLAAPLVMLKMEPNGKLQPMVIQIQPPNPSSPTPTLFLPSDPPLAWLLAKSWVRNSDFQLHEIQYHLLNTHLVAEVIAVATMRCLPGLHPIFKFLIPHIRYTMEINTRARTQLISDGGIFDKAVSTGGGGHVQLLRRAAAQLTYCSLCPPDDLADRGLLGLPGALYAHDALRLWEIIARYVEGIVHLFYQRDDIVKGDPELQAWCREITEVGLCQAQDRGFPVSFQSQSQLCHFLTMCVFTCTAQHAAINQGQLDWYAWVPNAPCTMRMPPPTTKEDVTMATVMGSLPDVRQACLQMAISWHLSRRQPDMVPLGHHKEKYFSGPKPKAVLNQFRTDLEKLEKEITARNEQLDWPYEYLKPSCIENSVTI
#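 Hydroperoxide product was detected by ferrous iron/xylenol orange as the 573 to 405 nm absorbance ratio. Arachidonic acid at 40 uM (final) was turned over for 30 min at room temperature by 150 nM human 12hLO, pH 7.0 Hepes buffer, after 15 min compound preincubation.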
# HT1080NT lethal – kills 2HG-producing HT-1080-NT fibrosarcoma cells. HT-1080-NT fibrosarcoma viability, CellTiter-Glo ATP luminescence, 48 h. Potency, µM (doses to about 46.1 µM), without a hit: top-dose activity, negative = less viability, usual class: cytotoxic. actives 1.6% (n = 360,000). AID 686970;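 note: NT is the 2HG producing partner of a matched IDH1 knockdown line; potency is the fitted concentration of half-maximal effect; 0% = DMSO-treated cells and -100% = media-only wells without cells; nearly all actives have a fitted effect of over 55% in size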
#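 HT-1080-NT; 750 cells/well; 5% FBS RPMI; 48 h compound, 37 degrees C; CellTiter-Glo luminescence; curve fitting and curve-class assignment.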
# TDP1 cell noCPT – qHTS for Inhibitors of human tyrosyl-DNA phosphodiesterase 1 (TDP1): qHTS in cells in absence of CPT | Potency, µM (series often up to 46.2 µM), for the others: at the top dose activity change, negative = growth inhibition, actives largely listed as inhibitors | AID 686978, 2013 | actives 15% (n = 420,000) | DT40 Tdp1-/- hTDP1 cells, no CPT, ATP luminescence, 48 h; note: potency is the fitted concentration of half-maximal effect; nearly all actives have a fitted effect of over 55% in size
#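 Readout: luminescence from CellTiter-Glo after 30 min in the dark at RT. Cells: DT40 Tdp1-/- with stable hTDP1, 400/well. Exposure: compounds alone, ≥48 hr, 37 °C.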
# TDP1 cell CPT – DT40-hTDP1 cell growth loss with CPT | Potency, µM (top dose mostly 46.2 µM), inactives show at the top dose activity change, negative = growth inhibition, actives largely listed as inhibitors | AID 686979 | actives 12% (n = 420,000) | chicken DT40 Tdp1-/-;hTDP1 cells + 20 nM CPT, ATP luminescence, 48 h; note: potency is the fitted concentration of half-maximal effect; nearly all actives have a fitted effect of over 55% in size
#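 Cell growth measured by CellTiter-Glo luminescence after a minimum 48 h, 37 C compound exposure with 20 nM CPT in Tdp1-knockout DT40 cells stably expressing hTDP1, seeded 400/well; qHTS titration format.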
# An asterisk follows results filed as active; ? = inconclusive; . = no result given; [ ] = another dose, or the depositor's remark. Unless noted, calls come from the whole dose curve; as a rule, active = well fitted curve in the direction sought with a large enough effect; inconclusive = small, poorly fitted or top-dose-only effect, or another doubt; inactive = no such curve, though single readings can be large; an effect the other way counts as inactive or inconclusive. Unless noted, % is set by controls: 0 for no effect and ±100 for the full control effect.
SMILES,HT1080 IDH1KD tx,IL-1B inflam inh,ALOX12 inh,HT1080NT lethal,TDP1 cell noCPT,TDP1 cell CPT
COc1ccc2cc(C#N)c(SCC(=O)N3CC(=O)Nc4ccccc43)nc2c1,-8%,-10,.,0%,-7%,0%
O=C(O)CCCCCNc1nc(-c2ccccc2)nc2ccccc12,-12%,0,0%,1%,-5%,-22%
COc1ccc(NC(=O)N(Cc2nnc3n2CCCCC3)c2ccc(C)cc2C)cc1,.,.,9%,.,.,.
CCCn1nc(C(=O)N2CCN(Cc3ccccc3F)CC2)c2ccccc2c1=O,.,.,-23%,.,.,.
CCCCC(=O)NC(c1cccc([N+](=O)[O-])c1)c1c(OC(C)=O)ccc2ccccc12 (stereo unspecified),?,-17,0%,-30%,?,?
COc1cccc(-c2csc(N3CCN(C(=O)NC45CC6CC(CC(C6)C4)C5)CC3)n2)c1,?,-10,0%,-23%,13µM*,?
O=C(Nc1cccc(C(F)(F)F)c1)c1ccc2c(c1)nnn2C1CCCC1,.,.,9%,.,8.2µM*,?
Cc1cccc[n+]1Cc1ccccc1,.,.,16µM*,.,.,.
COc1ccc(C(=O)C2CCCN(C(=O)Cn3nc(C)nc3C)C2)cc1F (stereo unspecified),2%,19,13%,0%,-14%,-6%
O=C(Cn1ccc2cc(Cl)ccc21)Nc1ccc2c(c1)OCO2,.,.,-2%,.,.,.
CCCCCCCCN1C(=O)[C@H](CC(=O)NCc2cccc3ccccc23)C[C@@]2(C(=O)OCC)CCCC=C12,?,-17,-26%,?,16µM*,?
CCN(c1ccccc1)S(=O)(=O)c1ccc(Cl)c(NC(=O)CN2C(=O)NC3(CCCC3)C2=O)c1,1%,?,-14%,-5%,18µM*,?
CCCCOc1ccc(C2CC(=O)NC2=O)cc1 (stereo unspecified),8%,2,-23%,5%,-11%,2%
COc1cccc(/C=C(/CC(=O)O)c2nc3ccccc3o2)c1,.,.,2%,.,.,.
Cc1ccc(CN(C(=O)COc2ccc([N+](=O)[O-])cc2)c2ccccn2)cc1,.,.,-21%,.,16µM*,?
COc1ccc(-c2csc(NC(=O)CN3C(=O)CCC3=O)n2)c(OC)c1,17%,-27,-20%,?,-3%,6%
Cc1cc(C)c(NC(=O)CN2CCC(C(=O)N3CCCC3)CC2)c(C)c1,.,.,-31%,.,.,.
COCc1cn(C[C@H]2C[C@@H](NC(=O)c3cc(C)on3)[C@H](O)[C@@H]2O)nn1,.,.,78%[176 µM],.,.,.
CCOc1c(CNCCCSc2nc(C)cc(C)n2)cccc1OC,-19%,7,0%,?,?,21µM*
COc1ccc(Nc2nc(-c3c(C)nc4ncccn34)cs2)cc1,0.0073µM*,-61*,?,0.013µM*,0.0073µM*,0.0092µM*
Cn1cnnc1SCC(=O)NCc1ccccc1,18%,11,-4%,17%,1%,-2%
COC(=O)c1ccc(C23CC4(C2)[C@H](CN(C)[C@@H]4c2ccccc2)C3c2ccc(Cl)nc2)cc1 (stereo partly specified),-1%,4,-8%,-1%,15µM*,?
Oc1ccccc1C=NNC(=S)NC1CC2C=CC1C2 (stereo unspecified),?,118,45µM*,-7%,?,?
Cc1ccc2[nH]c3c(N4CCOCC4)ncnc3c2c1,?,-20,36%,-29%,?,?
COC(=O)c1ccc(CSc2nc(C)nc3sc(C)c(C)c23)o1,?,38,9%,4%,10µM*,15µM*
SMILES,HT1080 IDH1KD tx,IL-1B inflam inh,ALOX12 inh,HT1080NT lethal,TDP1 cell noCPT,TDP1 cell CPT
CCOC(=O)[C@]12CCC=C1N(Cc1ccc(Cl)cc1Cl)C(=O)[C@H](CC(=O)NCCC(C)C)C2,?,0,?,?,21µM*,?
Oc1ccc(NCc2cccs2)cc1,?,9,?,?,13µM*,?
Cc1ccc(N)c(OCc2ccccc2)c1,.,.,4%,.,.,.
COc1ccc(-n2cc(C(=O)Nc3ccc(F)c(F)c3)nn2)cc1,.,.,3%,.,.,.
CCCCCNC(=O)C(c1ccnc2ccccc12)n1c(=O)c(-c2ccccc2)nc2ccccc21 (stereo unspecified),18%,30,0%,19%,?,?
COc1ccc(NC(=O)C(=O)c2c[nH]c3ccc(Br)cc23)cc1,.,.,-3%,.,.,.
COc1ccccc1CNC(=O)Cc1csc(NC(=O)Nc2ccccc2OC)n1,2%,2,-2%,7%,23µM*,16µM*
N#CCCN(C(=O)CSc1nc(CN2CCOCC2)nc2ccccc12)c1ccccc1F,.,.,-8%,.,.,.
COc1cccc(NC(=O)c2ccc3nc(Cc4ccccc4)oc3c2)c1,.,.,-24%,.,16µM*,16µM*
CCC1CCc2sc(C(=O)NNC(=S)NCC3CCCO3)cc2C1 (stereo unspecified),-4%,22,307%,0%,?,?
COc1ccccc1N1CCN(C(=O)c2cc(C)oc2C)CC1,-5%,3,0%,2%,?,-14%
O=C1CC(=Nc2ccc([N+](=O)[O-])cc2)NN1c1c(Cl)cc(Cl)cc1Cl,-15%,-74*,32µM*,-15%,26µM*,?
O=c1cc(N2CCCCC2)[nH]c(=O)n1C1CCCCC1,-1%,7,50%,-4%,0%,-19%
COc1ccc(-c2nn(-c3ccccc3)cc2C(=O)N(C)CC(=O)Nc2cccc(F)c2)cc1,?,-25,-9%,-28%,?,?
CC(=O)c1ccc(SCC(=O)NCCC2=CCCCC2)c(F)c1,.,.,-21%,.,.,.
CCCCCNc1ncnc2c(C)[nH]nc12,-20%,68,0%,-7%,23µM*,15µM*
O=C(O)c1cccc(C2CCCN(C(=O)c3ccccc3-n3cccn3)C2)c1 (stereo unspecified),.,.,0%,.,.,.
